From PubChem BioAssay (NCI) come the findings set out here.

About 83,000 compounds went through this panel and 20% of them were active in at least one assay; those are over-represented in the sample as a whole.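 96-well plates, one dose, 48 hours. Percent growth reported; active if below 10.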 Unmarked numbers belong to inactive results. The source made the active and inactive calls.

Among the test systems are NCI-H23 lung; NCI-H226 lung; NCI-H322M lung; HOP-62 NSCLC; NCI-H460 lung; HOP-92 NSCLC; NCI-H522 lung; A549/ATCC NSCLC; 786-0 renal; COLO 205 colon; DU-145 prostate; K-562 leukemia; MALME-3M melanoma; MDA-MB-231 breast; RXF 393 renal; SF-268 CNS; SF-295 CNS; SF-539 CNS; UACC-257 melanoma; M14 melanoma.
Holding throughout (assay): NCI-60 one-dose screen, 48 h (100 = growth as untreated, 0 = no growth, -100 = all killed)
Common to all, as to conditions: 10 µM unless noted

As to `O=S(=O)(N=C1C(Cl)=C(Cl)C(=NS(=O)(=O)c2ccccc2)C(Cl)=C1Cl)c1ccccc1`, the growth in the assay with NCI-H23 lung is 73.3%; in the assay with NCI-H226 lung, 97.5%; with NCI-H322M lung it was 97.4%; in the assay on HOP-62 NSCLC, 91.5%; with NCI-H460 lung, 39.1%; in the assay with HOP-92 NSCLC, 134%. The growth in the assay with NCI-H522 lung was 39.3%; in the assay with A549/ATCC NSCLC, 74.4%; in the assay with 786-0 renal, 118%; with COLO 205 colon, 98.4%; in the assay on DU-145 prostate it was 20.5%; in the assay with K-562 leukemia, 65.6%. The growth was 113% in the assay on MALME-3M melanoma; 98.8% in the assay on MDA-MB-231 breast; 64.7% in the assay on RXF 393 renal; 87.1% with SF-268 CNS; 64.2% with SF-295 CNS; 109% in the assay with SF-539 CNS. The growth was 68.9% in the assay on UACC-257 melanoma and 94.1% in the assay with M14 melanoma.

For `Oc1c(I)cc(I)cc1CN(Cc1ccccn1)Cc1ccccn1`, the growth is 25.6% in the assay with NCI-H23 lung; 21.7% with NCI-H226 lung; 18.4% in the assay on NCI-H322M lung; 18.7% with HOP-62 NSCLC; 4.01% (active) in the assay on NCI-H460 lung; 24.4% in the assay with HOP-92 NSCLC. Besides, the growth in the assay with NCI-H522 lung is 11.5%; in the assay on A549/ATCC NSCLC it was 7.57% (active); with 786-0 renal, 18.2%; in the assay with COLO 205 colon it was 16%; with DU-145 prostate, 29%; in the assay on K-562 leukemia, 14.2%. Further, the growth in the assay on MALME-3M melanoma is 17.1%; in the assay with MDA-MB-231 breast, 33.4%; in the assay with RXF 393 renal, 46.7%; with SF-268 CNS, 19.7%; in the assay with SF-295 CNS, 23.5%; in the assay with SF-539 CNS, 4.05% (active). The growth is 1.45% (active) in the assay with UACC-257 melanoma and -16.6% (active) with M14 melanoma.

Consider `Nc1cc(-c2ccc(Cl)cc2)nn1-c1nnc(/C=C/c2ccco2)c(=O)[nH]1`, for which the growth in the assay with NCI-H23 lung is 58.8%; in the assay with NCI-H226 lung, 47.4%; with NCI-H322M lung, 24.4%; in the assay on HOP-62 NSCLC it was 71.3%; with NCI-H460 lung, 20.4%; with HOP-92 NSCLC it was 60.3%. Moreover, the growth was 74.9% in the assay with NCI-H522 lung; 37.3% in the assay on A549/ATCC NSCLC; 46.9% in the assay with 786-0 renal; 72.6% with COLO 205 colon; 63.3% in the assay with DU-145 prostate; 41.7% with K-562 leukemia. Moreover, the growth in the assay with MALME-3M melanoma is 72.5%; with MDA-MB-231 breast, 74.2%; in the assay with RXF 393 renal, 67.8%; with SF-268 CNS, 52.5%; in the assay with SF-295 CNS it was 9.9% (active); in the assay on SF-539 CNS it was 55.4%. Moreover, the growth was 69.6% in the assay with UACC-257 melanoma and 57.4% in the assay with M14 melanoma.

Regarding `O=C(Nc1cc(Cl)cc(Cl)c1)Oc1c(Cl)c(Cl)c(Cl)c(Cl)c1Cl`, the growth with NCI-H23 lung is 57%; in the assay on NCI-H226 lung, 72.5%; in the assay on NCI-H322M lung it was 99.2%; with HOP-62 NSCLC, 94.4%; with NCI-H460 lung, 72.6%; in the assay on HOP-92 NSCLC, -18.7% (active). For the same compound, the growth with NCI-H522 lung is 38.9%; in the assay with A549/ATCC NSCLC it was 71.2%; with 786-0 renal, 81.1%; in the assay with COLO 205 colon, 80.7%; with DU-145 prostate, 83.7%; in the assay with K-562 leukemia, 41.4%. Also, the growth in the assay on MALME-3M melanoma was 80.6%; in the assay on MDA-MB-231 breast, 77.8%; with RXF 393 renal, 79.7%; with SF-268 CNS, 77.3%; with SF-295 CNS, 59.8%; with SF-539 CNS, 76.8%. Further, the growth with UACC-257 melanoma was 83.7%; in the assay with M14 melanoma, 87.3%.

Regarding `Nc1nc(N(Cc2ccccc2)c2ccccc2)c2cn[nH]c2n1`, the growth with NCI-H23 lung is 81.7%; in the assay with NCI-H226 lung, 98.3%; in the assay with NCI-H322M lung, 94.2%; in the assay on HOP-62 NSCLC, 70%; in the assay with NCI-H460 lung, 75.8%; in the assay with HOP-92 NSCLC it was 62.1%. Also, the growth was 90.1% in the assay on NCI-H522 lung; 71.4% in the assay with A549/ATCC NSCLC; 72.3% in the assay on 786-0 renal; 58.8% with COLO 205 colon; 88.2% with DU-145 prostate; 23.9% in the assay with K-562 leukemia. Moreover, the growth was 62.8% in the assay with MALME-3M melanoma; 62.1% with MDA-MB-231 breast; 67.6% in the assay on RXF 393 renal; 73.8% in the assay with SF-268 CNS; 51.5% in the assay with SF-295 CNS; 68.8% with SF-539 CNS. Besides, the growth is 99.7% in the assay with UACC-257 melanoma and 33.5% in the assay with M14 melanoma.

Consider `Cn1cc(-c2nc3c(F)cc4[nH]ncc4c3c3c2CCCC3)c(C(F)(F)F)n1`, for which the growth with NCI-H23 lung is 37.7%; in the assay on NCI-H226 lung, 67.3%; in the assay on NCI-H322M lung it was 47.6%; with HOP-62 NSCLC, 31%; in the assay on NCI-H460 lung it was 37.5%; in the assay with HOP-92 NSCLC, -7.54% (active). For the same compound, the growth was 0.529% (active) with NCI-H522 lung; 17.3% with A549/ATCC NSCLC; 42.7% in the assay on 786-0 renal; 35.6% in the assay on COLO 205 colon; 52.3% in the assay with DU-145 prostate; 19.3% with K-562 leukemia. In addition, the growth is 59.7% in the assay with MALME-3M melanoma; 48.9% with MDA-MB-231 breast; 23% in the assay with RXF 393 renal; 47.7% in the assay on SF-268 CNS; 49.2% in the assay with SF-295 CNS; 27.9% in the assay with SF-539 CNS. For the same compound, the values for the growth with UACC-257 melanoma and in the assay with M14 melanoma were 53.5% and 30.1%, respectively.

For `CC1(/C=C/c2ccc(-c3ccccc3)cc2)CCn2cnc3ncnc(c32)N1O` (stereo not given), the growth was 13% with NCI-H23 lung; 17% with NCI-H226 lung; 26.9% in the assay on NCI-H322M lung; 19.6% in the assay on HOP-62 NSCLC; 3.93% (active) with NCI-H460 lung; 52.3% with HOP-92 NSCLC. In addition, the growth in the assay with NCI-H522 lung is 26%; in the assay on A549/ATCC NSCLC, 15.6%; with 786-0 renal it was 1.88% (active); with COLO 205 colon, 28%; in the assay on DU-145 prostate, 21.4%; in the assay with K-562 leukemia it was 14.9%. The growth in the assay on MALME-3M melanoma was 23.3%; in the assay on MDA-MB-231 breast it was 53.9%; with RXF 393 renal it was 5.19% (active); in the assay on SF-268 CNS, 16.6%; in the assay on SF-295 CNS, 13.3%; with SF-539 CNS, 1.19% (active). The growth with UACC-257 melanoma is 10.7%; with M14 melanoma it was -2.25% (active).
